Values joined by “and” are separate entries in the source; they are usually repeats but may differ in a detail not shown here. Equal values may be shown once. Values without a mark were called inactive.
These molecules were tested on HCC1569 (assay: H1.0 immunofluorescence intensity relative to DMSO (% of DMSO); higher = stronger H1.0 induction, active = 140 or more). Settings: concentration: 10 µM; 24 h.
How it was run: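 Cells were seeded at 800 per well in 384-well plates with RPMI containing 10% FBS; both HCC1569 and TDF lines were used. Compounds were added at 10 µM for 24 h at 37 °C, in triplicate, before fixation in 3.7% formaldehyde and staining with a rabbit anti-H1.0 antibody, an AlexaFluor 647 secondary and DAPI. H1.0 nuclear intensity or cell number is reported as percent of the plate control using the median of replicates, and HCC1569 values were smoothed for positional effects.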
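Further: TDF is a line of transformed human dermal fibroblasts of mesenchymal origin.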

Row | SMILES | H1.0 immunofluorescence intensity
1 | OCC1=CC(O)C2C=COC(OC3OC(CO)C(O)C(O)C3O)C12 (stereo unspecified) [Aucubin] | 85
2 | CN(C)CC=C(c1ccc(Br)cc1)c1cccnc1.Cl.Cl [Zimelidine dihydrochloride] | 116
3 | COc1ccc(/C=C\c2cc(OC)c(OC)c(OC)c2)cc1OP(=O)([O-])[O-].[Na+].[Na+] | 140
4 | COc1cc(C(=O)c2ccc3ncccc3c2)cc(OC)c1OC [quinolin-6-yl(3,4,5-trimethoxyphenyl)methanone] | 167 (active)
5 | CC(C)NCC(O)c1ccc(NS(C)(=O)=O)cc1.Cl (stereo unspecified) [Sotalol.HCl] | 99
6 | CC12CCC3c4ccc(O)cc4CC(CCCCCCCCCS(=O)CCCC(F)(F)C(F)(F)F)C3C1CCC2O (stereo unspecified) [Fulvestrant] | 110
7 | Cc1ncc([N+](=O)[O-])n1CC(C)O (stereo unspecified) [Secnidazole] | 107
8 | COc1ccc(-c2cc(C(O)C3CCCCN3)c3ccccc3n2)cc1.Cl.Cl (stereo unspecified) | 157 (active)
9 | COC(=O)Nc1nc2ccc(C(=O)c3ccc(F)cc3)cc2[nH]1 [Flubendazole] | 168 (active)
10 | COc1cc(-c2ccc(=O)[nH]n2)ccc1OC(F)F [Zardaverine] | 110
11 | O=C(CO)N1CCC(c2[nH]nc(-c3ccc(Cl)cc3)c2-c2ccncn2)CC1 | 96
12 | CN(C)c1nc(N)c(C(=O)N=C(N)N)nc1Cl.Cl [5-(N,N-Dimethyl)amiloride hydrochloride] | 103
13 | CSCC[C@@H](C=O)NC(=O)[C@H](CC(C)C)NC(=O)[C@H](CC(C)C)NC(C)=O | 92.2
14 | O=S(=O)(NCCNCC=Cc1ccc(Br)cc1)c1cccc2cnccc12 | 84.2 and 136
15 | CCN(CC)CCNC(=O)c1ccc(N)cc1.Cl [Procainamide.HCl] | 101
16 | CC(C)n1c(C=CC(O)CC(O)CC(=O)O)c(-c2ccc(F)cc2)c2ccccc21 (stereo unspecified) [Fluvastatin] | 103

Row | SMILES | H1.0 immunofluorescence intensity
17 | CC(=O)OC1(C(C)=O)CCC2C3C=C(Cl)C4=CC(=O)C5CC5C4(C)C3CCC21C (stereo unspecified) [Cyproterone acetate] | 98.5
18 | CCCCCCCCCCCCCCCCn1cc[n+](Cc2ccccc2)c1C.[I-] [eEF-2 Kinase Inhibitor, NH125] | 101
19 | CC(C)(C)c1nc2c3cc[nH]c(=O)c3c3cc(F)ccc3c2[nH]1 [JAK Inhibitor I] | 126
20 | COc1ccc(/C=C\c2cc(OC)c(OC)c(OC)c2)cc1O [2-methoxy-5-[(Z)-2-(3,4,5-trimethoxyphenyl)ethenyl]phenol] | 162 (active)
21 | CN1CCN(CCCN2c3ccccc3Sc3ccc(Cl)cc32)CC1.O=C(O)C=CC(=O)O.O=C(O)C=CC(=O)O [Prochlorperazine dimaleate] | 157 (active)
22 | CC(=O)NCCc1c[nH]c2ccc(O)cc12 [N-Acetyl-5-hydroxytryptamine] | 87.2
23 | Nc1nc2ccc(Cl)cc2c2nc(-c3ccco3)nn12 | 118
24 | O=C(C=Cc1ccc(O)c(O)c1)OC(Cc1ccc(O)c(O)c1)C(=O)O (stereo unspecified) [Rosmarinic acid] | 98.7
25 | OCc1cc(C(O)CNCCCCCCOCCCCc2ccccc2)ccc1O (stereo unspecified) [Salmeterol] | 132
26 | CS(=O)(=O)Nc1ccc(-c2coc3cc(OCc4cccc(C(=O)O)c4)ccc3c2=O)cc1 | 107
27 | COc1cc2c[n+](C)c3c4cc5c(cc4ccc3c2cc1OC)OCO5.[Cl-] | 106
28 | CC(=O)OC(C)C[N+](C)(C)C.[Cl-] (stereo not drawn) [Acetyl-beta-methylcholine chloride] | 88.4
29 | COc1cccc(OC)c1OCCNCC1CSc2ccccc2O1.Cl (stereo unspecified) [Benoxathian hydrochloride] | 92
30 | CCC(Sc1nnc2c(n1)[nH]c1ccccc12)C(=O)N1c2ccccc2Sc2ccccc21 (stereo unspecified) | 700 (active)
31 | COc1cc(NS(=O)(=O)c2ccc(N)cc2)nc(OC)n1 [Sulfadimethoxine] | 92.3

From the supplement of paper PMC7156485
